High-throughput results as filed in PubChem.
DT40 TDP1 CPT: growth inhibition of DT40 Tdp1-/-;hTDP1 cells with camptothecin (screen for TDP1 inhibitors) | 420,000 tested, 12% active | AID 686979 | Potency, µM (titrated, usually from 46.2 µM), actives largely listed as inhibitors | chicken DT40 Tdp1-/-;hTDP1 cells + 20 nM CPT, ATP luminescence, 48 h; note: nearly all actives have a fitted effect of over 55% in size
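Cell growth measured by CellTiter-Glo luminescence after a minimum 48 h, 37 C compound exposure with 20 nM CPT in Tdp1-knockout DT40 cells stably expressing hTDP1, seeded 400/well; qHTS titration format.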
IL1B secr inh: inflammasome signaling inhibition, IL-1 beta readout; AID 743279; 360,000 tested, 4.7% active; THP-1 LPS/ATP IL-1B secretion, AlphaLISA, 16 h; stronger effect = lower value; activity change, % at 57.5 µM; in the data active = activity change below about -50%; inconclusive = mostly about -30% to -49%
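Secreted IL-1B measured by AlphaLISA bead assay after 16 h compound exposure of THP-1 cells; compounds (final up to 57.5 uM) added 1 h before LPS (250 ng/mL) and ATP (1.25 mM) stimulation; lower signal means less secretion.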
Six1-Eya2 inh: inhibitors of human Six1/Eya2 interaction | Q15475+O00167 | AlphaScreen GST-Six1/His-Eya2 binding, biochemical; stronger effect = lower value | activity change, % (no concentration beside the values) | 360,000 tested, 0.56% active | AID 651725; in the data active = activity change below about -65%; inconclusive = mostly about -30% to -63%
Target sequence (O00167 whole entry, looked up): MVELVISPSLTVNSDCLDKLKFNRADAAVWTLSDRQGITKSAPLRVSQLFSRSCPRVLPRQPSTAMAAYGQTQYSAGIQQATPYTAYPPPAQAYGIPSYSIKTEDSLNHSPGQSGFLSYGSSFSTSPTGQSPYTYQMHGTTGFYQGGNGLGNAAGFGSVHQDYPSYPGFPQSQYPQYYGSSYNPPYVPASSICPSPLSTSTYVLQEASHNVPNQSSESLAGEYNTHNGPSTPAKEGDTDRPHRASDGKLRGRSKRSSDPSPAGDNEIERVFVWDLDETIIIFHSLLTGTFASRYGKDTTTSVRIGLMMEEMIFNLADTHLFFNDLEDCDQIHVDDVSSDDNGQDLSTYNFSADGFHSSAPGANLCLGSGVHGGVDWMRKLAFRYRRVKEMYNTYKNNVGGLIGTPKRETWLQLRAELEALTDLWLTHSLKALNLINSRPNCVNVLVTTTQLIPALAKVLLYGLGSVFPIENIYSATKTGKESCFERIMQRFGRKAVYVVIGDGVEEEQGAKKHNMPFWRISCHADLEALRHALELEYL
Target sequence (Q15475 whole entry, looked up): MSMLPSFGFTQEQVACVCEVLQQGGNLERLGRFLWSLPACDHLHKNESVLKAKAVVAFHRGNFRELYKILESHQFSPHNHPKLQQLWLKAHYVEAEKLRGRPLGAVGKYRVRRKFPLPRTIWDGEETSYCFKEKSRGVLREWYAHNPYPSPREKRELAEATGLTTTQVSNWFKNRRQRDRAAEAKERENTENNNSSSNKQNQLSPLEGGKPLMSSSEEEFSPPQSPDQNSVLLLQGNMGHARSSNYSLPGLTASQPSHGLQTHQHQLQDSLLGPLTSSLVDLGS
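AlphaScreen with GST-Six1 and His-Eya2 (5X mix: 250 nM and 500 nM), glutathione donor and nickel acceptor beads; buffer 50 mM Tris pH 8.0, 300 mM NaCl, 1 mM TCEP; 1 h at 37 C in the dark.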
TDP1 block: blocks human tyrosyl-DNA phosphodiesterase 1; Q9NUW8; recombinant TDP1, AlphaScreen DNA substrate cleavage; Potency, µM (doses to about 130 µM), usual class: inhibitors; 350,000 tested, 0.28% active; AID 485290; note: nearly all actives have a fitted effect of over 40% in size
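Steps: enzyme plus compound, 15 min RT; add biotin/phosphotyrosine-FITC oligonucleotide (15 nM final), react 5 min; add donor/acceptor beads (10 ug/ml final), 10 min; read AlphaScreen. Tdp1 at 1 nM final.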
CtBP-E1A blk: inhibitors of CtBP/E1A interaction; AlphaScreen GST-E1A/His-CtBP binding, 1536-well; stronger effect = lower value; activity change, % (concentration not given with the values); 340,000 tested, 0.49% active; AID 651724; in the data active = activity change below about -65%; inconclusive = mostly about -30% to -63%
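Homogeneous bead-based format: GST-tagged E1A captured on glutathione donor beads, His-tagged CtBP on nickel acceptor beads; compounds precede bead addition by 2 h at 37 °C.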
DT40 TDP1 no CPT: qHTS for Inhibitors of human tyrosyl-DNA phosphodiesterase 1 (TDP1): qHTS in cells in absence of CPT; DT40 Tdp1-/- hTDP1 cells, no CPT, ATP luminescence, 48 h; Potency, µM (series often up to 46.2 µM), hits mostly inhibitors; 420,000 tested, 15% active; AID 686978, 2013; note: nearly all actives have a fitted effect of over 55% in size
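Chicken DT40 Tdp1-/- cells stably complemented with human TDP1 were seeded at 400 cells/well with DMSO in place of 20 nM camptothecin. After compound pinning, cells grew at least 48 hr at 37 °C; viability read by CellTiter-Glo luminescence.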
A number is an active result; . = inactive; ? = inconclusive; / = no result given. Compounds with a hit are over-represented: about 18% of the library has one in this group of screens. Unless noted, calls come from the whole dose curve; as a rule, active = well fitted curve in the direction sought with a large enough effect; inconclusive = small, poorly fitted or top-dose-only effect, or another doubt; inactive = no such curve, though single readings can be large; an effect the other way counts as inactive or inconclusive.

SMILES | DT40 TDP1 CPT | IL1B secr inh | Six1-Eya2 inh | TDP1 block | CtBP-E1A blk | DT40 TDP1 no CPT
CC(C)Oc1ccc(-c2nc3c(C#N)c[nH]n3c2NC2CCCCC2)cc1 | ? | / | / | . | / | 23µM
O=C(CSc1nc2ccccc2c(=O)n1C1CC1)NCc1ccccc1 | . | . | . | . | . | ?
CC(C)c1ccc(NC(=O)CNS(=O)(=O)c2ccc(F)cc2)cc1 | 16µM | . | . | . | . | 12µM
Cc1ccc(C2NC(=O)CCC2[N+](=O)[O-])cc1 (configuration not stated) | 18.4µM | . | . | . | / | ?
CN(c1ccccc1)S(=O)(=O)c1ccc(NC(=O)c2ccccc2)cc1 | . | ? | . | . | . | ?
Cc1ccc(NC(=S)NCC2CCN(C(C)c3ccccc3)C2)cc1C (configuration not stated) | 23µM | . | . | . | . | 16µM
COc1ccc(NC(=O)c2ccc3c(=O)n4nc(Nc5ccccc5C)sc4nc3c2)cc1Cl | 7.3µM | / | / | . | / | 5.8µM
Cc1ccc(C)c(N2CCN(C(=O)CCS(=O)(=O)c3cc4c(cc3Cl)NC(=O)CO4)CC2)c1 | / | / | / | . | / | /
CCN(Cc1nc2cc(Cl)ccc2c(=O)[nH]1)C(=O)c1nn(C)c(=O)c2ccccc12 | . | . | . | . | . | ?
COC(=O)c1cc(NS(=O)(=O)c2ccc(N3CCOCC3)c(N)c2)cc(C(=O)OC)c1 | . | -54.1 | . | . | . | .
CCN1CCSc2ccc(C(=O)NCc3ccc(OC)cc3)cc21 | . | / | / | . | / | ?
CNc1ccc(Br)cc(C(=O)/C=C/c2cccc(OC)c2)c1=O | 13µM | -100.9 | . | . | . | 7.31µM
Cc1ccc(C(=O)N2CC(C)OC(C)C2)cc1S(=O)(=O)N1CCCCC1 (configuration not stated) | ? | . | . | . | . | ?
Cc1ccc(-c2csc(Cc3nc(-c4cc5ccccc5oc4=O)cs3)n2)cc1 | 18µM | . | . | . | . | 23µM
C=CCNC(=S)N/N=C/c1ccc(OCc2ccccc2Cl)cc1 | ? | . | . | . | . | .
CC(C)(C)OC(=O)N1CCC(c2c(C(=O)Nc3ccc4c(c3)OCCO4)cnn2-c2ccc(Cl)cc2)CC1 | ? | / | / | . | / | ?
O=C(Cc1nnc(CNC(=O)c2ccccc2)s1)Nc1ccc(C(F)(F)F)cc1Cl | / | / | / | . | / | /
CC(C)c1c(C(=O)Nc2ccccc2)c(-c2ccccc2)c(-c2ccc(F)cc2)n1CC[C@@H](O)C[C@@H](O)CC(=O)O | ? | / | / | . | / | 15µM
COc1ccc(CC(=O)N/N=C/c2c(C)n(C)c3ccccc23)cc1OC | 9.2µM | . | . | / | / | 9.2µM
CN1CCN(c2nc(-c3cc4ccccc4o3)cs2)CC1 | . | . | . | . | . | .
COc1ccc(C2CC(=O)C3=C(C2)Nc2ccccc2NC3c2coc3ccccc3c2=O)cc1OC (configuration not stated) | 16.4µM | ? | . | . | . | 25.9µM
COc1ccccc1N(CC(O)Cn1c2ccccc2c2ccccc21)S(=O)(=O)c1ccccc1 (configuration not stated) | ? | -101 | . | . | . | ?
Cc1ccc(C(=O)C(NC(=O)c2ccco2)N2CCOCC2)cc1 (configuration not stated) | . | . | . | . | . | .
CCc1nnc(NC(=O)c2ccc(S(=O)(=O)N(C)c3ccccc3)cc2)o1 | 11.6µM | . | . | . | . | 4.61µM
CC(=O)c1cccc(NC(=O)c2nc(-c3ccccc3)n(-c3cccc(Cl)c3)n2)c1 | 16.4µM | / | / | . | / | 13µM
SMILES | DT40 TDP1 CPT | IL1B secr inh | Six1-Eya2 inh | TDP1 block | CtBP-E1A blk | DT40 TDP1 no CPT
CCN(CC)c1ccc(C=C2C(=O)OC3(CCCC3)OC2=O)cc1 | . | . | . | . | . | .
CSc1ccc(CCNC(=O)CN2C(=O)c3cccnc3Oc3ccc(C)cc32)cc1 | ? | . | . | . | . | 29µM
CC(C)CCCN1C(Nc2ccccc2)=NC[C@@H]1C | ? | . | . | / | . | .
Cc1ccc(S(=O)(=O)Oc2ccccc2/C=N/N=C(N)N)cc1 | ? | -127 | . | . | . | 18µM
CN(Cc1ccccc1)c1nc(-c2ccc([N+](=O)[O-])cc2)nc2ccccc12 | 18.4µM | . | . | . | . | ?
COc1ccccc1-c1cccc([C@@H]2C[C@H]3[C@H](CON3C)CN2C(C)=O)c1 | . | . | . | / | . | .
O=C(c1ccc2ccccc2c1)C1CCCN(C(=O)c2cnccn2)C1 (configuration not stated) | ? | . | . | / | . | .
